# Results taken from the supplement of paper PMC8728848.
# This is one part of a sample in which the strongest signals are shown more often than they occur.
# Key:
# Assay in all cases: glycan array binding signal (z-score within array); higher = stronger binding
# Conditions in all cases: glycan notation: IUPAC condensed, linker removed
# [1] = molecular target: Fuc(a1-2)Gal(b1-3)GalNAc
# In short: (§1)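 The binding signal is a Z-score computed within each array and averaged over linkers. Arrays of the same protein sequence at different concentrations or buffers were also averaged together. Data originate from 3228 arrays in the Consortium for Functional Glycomics database, kept only where the protein sequence was available.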
# [2] = molecular target: Fuc(a1-2)Gal(b1-3)GlcNAc(b1-2)Man(a1-3)[Fuc(a1-2)Gal(b1-3)GlcNAc(b1-2)Man(a1-6)]Man(b1-4)GlcNAc(b1-4)GlcNAc
# In short: as §1
# [3] = molecular target: Fuc(a1-2)Gal(b1-4)GlcNAc(b1-2)[Fuc(a1-2)Gal(b1-4)GlcNAc(b1-4)]Man(a1-3)[Fuc(a1-2)Gal(b1-4)GlcNAc(b1-2)Man(a1-6)]Man(b1-4)GlcNAc(b1-4)GlcNAc
# In short: as §1
# [4] = molecular target: Fuc(a1-2)[Gal(a1-3)]Gal(b1-4)Glc
# In short: as §1
# [5] = molecular target: Fuc(a1-2)[Gal(a1-3)]Gal(b1-4)GlcNAc(b1-2)Man(a1-3)[Fuc(a1-2)[Gal(a1-3)]Gal(b1-4)GlcNAc(b1-2)Man(a1-6)]Man(b1-4)GlcNAc(b1-4)GlcNAc
# In short: as §1
# [6] = molecular target: Fuc(a1-2)[Gal(a1-3)]Gal(b1-4)[Fuc(a1-3)]GlcNAc
# In short: as §1
# [7] = molecular target: Fuc(a1-2)[GalNAc(a1-3)]Gal(b1-3)GlcNAc(b1-2)Man(a1-3)[Fuc(a1-2)[GalNAc(a1-3)]Gal(b1-3)GlcNAc(b1-2)Man(a1-6)]Man(b1-4)GlcNAc(b1-4)[Fuc(a1-6)]GlcNAc
# In short: as §1
# [8] = molecular target: Fuc(a1-2)[GalNAc(a1-3)]Gal(b1-4)GlcNAc(b1-2)Man(a1-3)[Fuc(a1-2)[GalNAc(a1-3)]Gal(b1-4)GlcNAc(b1-2)Man(a1-6)]Man(b1-4)GlcNAc(b1-4)GlcNAc
# In short: as §1
# [9] = molecular target: Fuc(a1-2)[GalNAc(a1-3)]Gal(b1-4)GlcNAc(b1-3)Gal(b1-4)GlcNAc
# In short: as §1
# [10] = molecular target: Fuc(a1-2)[GalNAc(a1-3)]Gal(b1-4)GlcNAc(b1-3)Gal(b1-4)GlcNAc(b1-3)Gal(b1-4)GlcNAc
# In short: as §1
# [11] = molecular target: Fuc(a1-3)[Gal(b1-4)]GlcNAc(b1-2)Man(a1-6)[Gal(b1-4)GlcNAc(b1-2)Man(a1-3)]Man(b1-4)GlcNAc(b1-4)GlcNAc
# In short: as §1
# [12] = molecular target: Gal(a1-3)Gal
# In short: as §1
# [13] = molecular target: Gal(a1-3)Gal(b1-4)[Fuc(a1-3)]GlcNAc(b1-2)Man(a1-3)[Gal(a1-3)Gal(b1-4)[Fuc(a1-3)]GlcNAc(b1-2)Man(a1-6)]Man(b1-4)GlcNAc(b1-4)GlcNAc
# In short: as §1
# [14] = molecular target: Gal(b1-2)Gal
# In short: as §1
# [15] = molecular target: Gal(b1-3)GalNAc(a1-3)[Fuc(a1-2)]Gal(b1-4)GlcNAc
# In short: as §1
# [16] = molecular target: Gal(b1-3)GlcNAc
# In short: as §1
# [17] = molecular target: Gal(b1-3)GlcNAc(b1-2)Man(a1-3)[Gal(b1-3)GlcNAc(b1-2)Man(a1-6)]Man(b1-4)GlcNAc(b1-4)[Fuc(a1-6)]GlcNAc
# In short: as §1
# [18] = molecular target: Gal(b1-3)GlcNAc(b1-3)Gal(b1-4)Glc
# In short: as §1
# [19] = molecular target: Gal(b1-3)GlcNAc(b1-3)GalNAc
# In short: as §1
# [20] = molecular target: Gal(b1-4)Gal
# In short: as §1
# [21] = molecular target: Gal(b1-4)GlcNAc(b1-2)Man(a1-3)[Man(a1-6)]Man(b1-4)GlcNAc(b1-4)GlcNAc
# In short: as §1
# [22] = molecular target: Gal(b1-4)GlcNAc(b1-2)[Gal(b1-4)GlcNAc(b1-6)]Man(a1-6)[GlcNAc(b1-4)][Gal(b1-4)GlcNAc(b1-2)Man(a1-3)]Man(b1-4)GlcNAc(b1-4)GlcNAc
# In short: as §1
# [23] = molecular target: Gal(b1-4)GlcNAc(b1-3)Gal(b1-3)GlcNAc
# In short: as §1
# [24] = molecular target: Gal(b1-4)GlcNAc(b1-3)Gal(b1-4)Glc
# In short: as §1
# [25] = molecular target: Gal3S6S(b1-4)GlcNAc6S
# In short: as §1
# [26] = molecular target: Gal6S(b1-4)Glc6S
# In short: as §1
# [27] = molecular target: Gal6S(b1-4)GlcNAc
# In short: as §1
# [28] = molecular target: GalNAc6S(b1-4)GlcNAc
# In short: as §1
# [29] = molecular target: Glc(a1-6)Glc(a1-6)Glc(a1-6)Glc
# In short: as §1
# [30] = molecular target: Glc(b1-4)Glc
# In short: as §1
# [31] = molecular target: Glc(b1-6)Glc
# In short: as §1
# [32] = molecular target: GlcA(b1-3)Gal
# In short: as §1
# [33] = molecular target: GlcNAc(b1-3)[GlcNAc(b1-4)][GlcNAc(b1-6)]GlcNAc
# In short: as §1
# [34] = molecular target: GlcNAc6S(b1-3)Gal(b1-4)GlcNAc
# In short: as §1
# [35] = molecular target: Man(a1-3)[Man(a1-6)]Man(a1-6)[Man(a1-2)Man(a1-3)]Man(b1-4)GlcNAc(b1-4)GlcNAc
# In short: as §1
# [36] = molecular target: Man(a1-3)[Man(a1-6)]Man(a1-6)[Man(a1-3)]Man
# In short: as §1
# [37] = molecular target: Man(a1-3)[Man(a1-6)]Man(a1-6)[Man(a1-3)]Man(b1-4)GlcNAc(b1-4)GlcNAc
# In short: as §1
# [38] = molecular target: Neu5Ac(a2-3)Gal(b1-3)GlcNAc6S
# In short: as §1
# [39] = molecular target: Neu5Ac(a2-3)Gal(b1-4)GlcNAc(b1-2)Man(a1-3)[GlcNAc(b1-2)Man(b1-4)GlcNAc(b1-2)Man(a1-6)]Man(b1-4)GlcNAc(b1-4)GlcNAc
# In short: as §1
# [40] = molecular target: Neu5Ac(a2-3)Gal(b1-4)GlcNAc(b1-2)Man(a1-3)[Neu5Ac(a2-6)Gal(b1-4)GlcNAc(b1-2)Man(a1-6)]Man(b1-4)GlcNAc(b1-4)GlcNAc
# In short: as §1
# [41] = molecular target: Neu5Ac(a2-3)Gal(b1-4)GlcNAc(b1-3)Gal(b1-4)GlcNAc
# In short: as §1
# [42] = molecular target: Neu5Ac(a2-3)Gal(b1-4)[Fuc(a1-3)]GlcNAc(b1-3)Gal
# In short: as §1
# [43] = molecular target: Neu5Ac(a2-3)Gal(b1-4)[Fuc(a1-3)]GlcNAc6S
# In short: as §1
# [44] = molecular target: Neu5Ac(a2-3)GalNAc
# In short: as §1
# [45] = molecular target: Neu5Ac(a2-6)Gal(b1-4)GlcNAc(b1-2)Man(a1-3)[Gal(b1-4)GlcNAc(b1-2)Man(a1-6)]Man(b1-4)GlcNAc(b1-4)GlcNAc
# In short: as §1
# [46] = molecular target: Neu5Ac(a2-8)Neu5Ac(a2-8)Neu5Ac(a2-3)[GalNAc(b1-4)]Gal(b1-4)Glc
# In short: as §1
# [47] = molecular target: Neu5Gc(a2-3)Gal(b1-3)[Fuc(a1-4)]GlcNAc
# In short: as §1
# [48] = molecular target: Neu5Gc(b2-6)Gal(b1-4)GlcNAc
# In short: as §1
binder,measurement,setting,value
"Gal 8 (Homo sapiens), O00214_1 (protein) MMLSLNNLQNIIYNPVIPFVGTIPDQLDPGTLIVIRGHVPSDADRFQVDLQNGSSMKPRADVAFHFNPRFKRAGCIVCNTLINEKWGREEITYDTPFKREKSFEIVIMVLKDKFQVAVNGKHTLLYGHRIGPEKIDTLGIYGKVNIHSIGFSFSSDLQSTQASSLELTEISRENVPKSGTPQLRLPFAARLNTPMGPGRTVVVKGEVNANAKSFNVDLLAGKSKDIALHLNPRLNIKAFVRNSFLQESWGEEERNITSFPFSPGMYFEMIIYCDVREFKVAVNGVHSLEYKHRFKELSSIDTLEINGDIHLLEVRSW",glycan array binding signal (z-score),[1],-0.23
same,glycan array binding signal (z-score),[2],0.466
same,glycan array binding signal (z-score),[3],-1.24
same,glycan array binding signal (z-score),[4],3.1
same,glycan array binding signal (z-score),[5],2.33
same,glycan array binding signal (z-score),[6],-0.143
same,glycan array binding signal (z-score),[7],1.73
same,glycan array binding signal (z-score),[8],2.14
same,glycan array binding signal (z-score),[9],2.58
same,glycan array binding signal (z-score),[10],2.31
same,glycan array binding signal (z-score),[11],-0.273
same,glycan array binding signal (z-score),[12],-0.252
same,glycan array binding signal (z-score),[13],-0.137
same,glycan array binding signal (z-score),[14],-0.201
same,glycan array binding signal (z-score),[15],2.17
same,glycan array binding signal (z-score),[16],-0.167
same,glycan array binding signal (z-score),[17],-0.63
same,glycan array binding signal (z-score),[18],0.084
same,glycan array binding signal (z-score),[19],-0.235
same,glycan array binding signal (z-score),[20],-0.099
same,glycan array binding signal (z-score),[21],0.003
same,glycan array binding signal (z-score),[22],-0.251
same,glycan array binding signal (z-score),[23],1.38
same,glycan array binding signal (z-score),[24],2.32
same,glycan array binding signal (z-score),[25],-0.201
same,glycan array binding signal (z-score),[26],-0.094
same,glycan array binding signal (z-score),[27],-0.172
same,glycan array binding signal (z-score),[28],-0.215
same,glycan array binding signal (z-score),[29],-0.23
same,glycan array binding signal (z-score),[30],0.078
same,glycan array binding signal (z-score),[31],-0.234
same,glycan array binding signal (z-score),[32],-0.219
same,glycan array binding signal (z-score),[33],-0.227
same,glycan array binding signal (z-score),[34],-0.585
same,glycan array binding signal (z-score),[35],2.31
same,glycan array binding signal (z-score),[36],-0.195
same,glycan array binding signal (z-score),[37],-0.16
same,glycan array binding signal (z-score),[38],2.19
same,glycan array binding signal (z-score),[39],-0.189
same,glycan array binding signal (z-score),[40],-0.225
same,glycan array binding signal (z-score),[41],-0.244
same,glycan array binding signal (z-score),[42],-0.243
same,glycan array binding signal (z-score),[43],-0.235
same,glycan array binding signal (z-score),[44],-0.201
same,glycan array binding signal (z-score),[45],-0.254
same,glycan array binding signal (z-score),[46],0.35
same,glycan array binding signal (z-score),[47],-0.233
same,glycan array binding signal (z-score),[48],-0.219
